# Source: article PMC4336329 (PLoS ONE, 2015)
# Hit rate of the full screen: of about 310,000 compounds, about 2,200 (0.71%) showed an effect of 50% or more. The effect is printed as a negative number. This excerpt belongs to a sample that is enriched for strong results.
# Biological target: human ether-à-go-go-related gene (hERG) potassium channel (human, UniProt Q12809)
# Assay: primary screen, population patch clamp on CHO cells stably expressing hERG; higher = less effect of the substance
# Chain of human ether-à-go-go-related gene (hERG) potassium channel (Q12809 whole entry, looked up): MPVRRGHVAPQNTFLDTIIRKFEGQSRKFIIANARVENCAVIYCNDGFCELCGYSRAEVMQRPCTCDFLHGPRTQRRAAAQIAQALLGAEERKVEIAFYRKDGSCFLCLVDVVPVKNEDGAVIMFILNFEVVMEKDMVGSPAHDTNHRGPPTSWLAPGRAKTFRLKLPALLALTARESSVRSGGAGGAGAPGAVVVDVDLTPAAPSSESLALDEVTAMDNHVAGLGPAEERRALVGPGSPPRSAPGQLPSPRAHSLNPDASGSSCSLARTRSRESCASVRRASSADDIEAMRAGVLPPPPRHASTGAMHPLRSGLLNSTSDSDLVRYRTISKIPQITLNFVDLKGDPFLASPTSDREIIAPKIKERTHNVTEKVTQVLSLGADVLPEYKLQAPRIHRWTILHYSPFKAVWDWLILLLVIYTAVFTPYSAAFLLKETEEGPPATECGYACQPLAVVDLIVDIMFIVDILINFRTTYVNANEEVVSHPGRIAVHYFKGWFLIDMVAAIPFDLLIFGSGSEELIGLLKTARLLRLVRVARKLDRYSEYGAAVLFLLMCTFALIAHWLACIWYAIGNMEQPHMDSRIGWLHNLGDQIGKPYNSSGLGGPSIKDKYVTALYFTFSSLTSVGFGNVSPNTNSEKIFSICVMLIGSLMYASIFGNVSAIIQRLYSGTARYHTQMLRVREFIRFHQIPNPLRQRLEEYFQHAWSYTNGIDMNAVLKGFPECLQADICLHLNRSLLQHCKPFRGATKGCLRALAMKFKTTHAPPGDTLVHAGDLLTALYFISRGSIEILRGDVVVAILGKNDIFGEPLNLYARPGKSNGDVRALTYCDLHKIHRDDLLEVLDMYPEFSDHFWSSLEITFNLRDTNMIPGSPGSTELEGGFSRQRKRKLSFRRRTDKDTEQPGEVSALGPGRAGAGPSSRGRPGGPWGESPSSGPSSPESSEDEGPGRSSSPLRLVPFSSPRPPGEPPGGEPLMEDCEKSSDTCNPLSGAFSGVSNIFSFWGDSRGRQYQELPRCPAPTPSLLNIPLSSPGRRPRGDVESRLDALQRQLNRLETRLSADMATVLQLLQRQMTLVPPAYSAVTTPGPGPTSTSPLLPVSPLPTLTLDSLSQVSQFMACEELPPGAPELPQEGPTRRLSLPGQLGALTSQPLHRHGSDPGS
row,Structure (SMILES),"hERG current change (%, negative = inhibition) at 1uM [%]"
1,Cc1cc(C)n2c(Br)c(CSc3nc4ccccc4s3)nc2n1,-19.3
2,CCOC(=O)O[C@]1(C(=O)COC(=O)CC)CC[C@H]2[C@@H]3CCC4=CC(=O)C=C[C@]4(C)[C@H]3[C@@H](O)C[C@@]21C,8.4
3,Cc1ccc(CN2CCN(Cc3ccccc3)C(CCO)C2)s1 (stereo not shown),-26.7
4,CC(Oc1ccc(Cl)cc1Cl)C(=O)OCC(=O)c1c(N)n(C)c(=O)n(C)c1=O (stereo not shown),-57.5
5,Cn1ccc(NC(=O)c2ccc(Cl)cc2)n1,11
6,CCc1ccc2oc(-c3cc(N)ccc3O)nc2c1,9.06
7,COc1cc(CN2CCC(n3nccc3NC(=O)CCCc3ccccc3)CC2)ccc1O,-5.54
8,COc1ccc(C(=O)C2CCN(C(=O)c3ccc(C)cc3)CC2)cc1,-47.7
9,Cl.N=c1n(CCN2CCOCC2)c2ccccc2n1CC(O)COc1ccccc1 (stereo not shown),-3.77
10,Clc1ccc(-c2c[n+]3c(n2-c2ccccc2)SCC3)cc1.[Cl-],3.68
11,CCCC(=O)Nc1ccc(NC(=O)c2ccccc2F)cn1,11.2
12,Cc1ccccc1-n1nnnc1SCC(=O)NCC1(N2CCOCC2)CCCCC1,6.3
13,O=C(c1ccccc1F)N1CCN(c2ccc([N+](=O)[O-])c3ncccc23)CC1,-38.7
14,COc1ccc(N2CCN(CC(O)COC(c3ccc(F)cc3)c3ccc(F)cc3)CC2)cc1.O=C(O)C(=O)O (stereo not shown),-74
15,O=C(c1cccn2c(=O)c3cc(Cl)ccc3nc12)N1CCN(Cc2ccc3c(c2)OCO3)CC1,-33.5
16,COc1ccccc1/C=C/CN1CCC(n2nccc2NC(=O)C2CC2)CC1,-37.8
17,CCN1CCN(CC(O)COC(c2ccccc2)c2ccccc2)CC1 (stereo not shown),7.15
18,CCN(CC)C(=O)CSc1nc2c(sc(=S)n2CC)c(=O)n1-c1ccccc1,-13.3
19,O=C(Cc1ccc([N+](=O)[O-])cc1)NCc1ccccn1,12.5
20,CCOC(=O)C1CCN(C(=O)Cn2cc(C(=O)C3CC3)c3ccccc32)CC1,13.4
21,COc1ccc(-c2cc(C)no2)cc1S(=O)(=O)Nc1cccc(C)c1,15.5
22,Cc1nnc(NC(=O)CSc2nnc(CC(=O)Nc3ccccc3C)n2C)s1,17.4

row,Structure (SMILES),"hERG current change (%, negative = inhibition) at 1uM [%]"
1,COc1ccc(S(C)(=O)=O)cc1S(C)(=O)=O,12.3
2,COc1ccc(/C=C/C(=O)NC2CCN(Cc3ccccc3)CC2)cc1OC,12
3,CCCCN1C(Nc2ccccc2)=NC[C@@H]1Cc1ccccc1,-44.2
4,O=C(c1ccc(Cl)cc1)C1CCCN(C2CCSCC2)C1 (stereo not shown),-63.4
5,O=C(COc1ccccc1)NNc1c2ccccc2nc2ccccc12,4.4
6,COc1ccc(N2CC(C(=O)Nc3ccccc3N3CCCC3)CC2=O)c(OC)c1 (stereo not shown),8.29
7,CN1CCN(c2ccc(Cl)cc2NC(=O)CCN2C(=O)c3ccccc3C2=O)CC1,6.75
8,COc1ccc(CCNC(=O)c2cc3c(=O)n4cccc(C)c4nc3n(Cc3ccco3)c2=N)cc1OC,-21.8
9,N#Cc1c(NC(=O)CCCN2C(=O)c3ccccc3C2=O)oc(-c2ccccc2)c1-c1ccccc1,-0.65
10,CCN(CC)S(=O)(=O)c1cccc(C(=O)NCCc2ccccc2)c1,-5.67
11,Cc1ccc(C(=O)CSc2nnc(COc3ccc(C#N)cc3)n2-c2ccccc2)cc1,11.8
12,COc1ccc(N2CCN(C(=O)CSc3ccccc3)CC2)cc1,12.7
13,OCCC1CN(Cc2cccc3nccnc23)CCN1C1CCCC1 (stereo not shown),3.17
14,COc1cccc2c1OCC(C(=O)OCc1cccnc1)=C2,10.4
15,CC(C)c1cccc(C(C)C)c1NC(=O)CN1C(=O)NC2(CCCCCCC2)C1=O,8.87
16,O=c1nc(-c2ccccc2)n(-c2ccccc2)c2ncccc12,10.8
17,CC1CN(C(=O)c2c(Br)cnn2C)CC(C)O1 (stereo not shown),4.32
18,CC(=O)c1ccc2c(c1)OCCOCCOc1ccc(C(C)=O)cc1OCCOCCO2,-84.8
19,COc1ccccc1C(=O)Nc1ccnn1C1CCN(C(=O)C2CCOC2)CC1 (stereo not shown),4.19
20,c1ccc(-c2nc(N3CCCCCC3)c3ccccc3n2)nc1,-82.3
21,CCOc1ccc(CN2CCN(Cc3[nH]c4ccc(OC)cc4c3C)CC2CCO)cc1 (stereo not shown),-76.9
